Assay results published in PubChem BioAssay (EPA / NIEHS).
Results filed as inconclusive are left out. Calls of active or inactive are those of the source. The calls were made as follows, unless noted: active = hit-call score of the fitted dose curve at least 0.9, where 1 is the maximum; inactive = score below 0.9.

Assays:
[1] = target: Paired box protein Pax-6 (Homo sapiens) (UniProt P26367); assay: ATG_Pax6_CIS: Attagene CIS-FACTORIAL HepG2 Assay for human Paired Box 6 (PAX6) (AID 2282956); settings: HepG2 CIS-FACTORIAL PAX6 reporter transcription, RNA readout; actives raise or lower the signal
Paired box protein Pax-6 (Homo sapiens), sequence (P26367 whole entry, looked up): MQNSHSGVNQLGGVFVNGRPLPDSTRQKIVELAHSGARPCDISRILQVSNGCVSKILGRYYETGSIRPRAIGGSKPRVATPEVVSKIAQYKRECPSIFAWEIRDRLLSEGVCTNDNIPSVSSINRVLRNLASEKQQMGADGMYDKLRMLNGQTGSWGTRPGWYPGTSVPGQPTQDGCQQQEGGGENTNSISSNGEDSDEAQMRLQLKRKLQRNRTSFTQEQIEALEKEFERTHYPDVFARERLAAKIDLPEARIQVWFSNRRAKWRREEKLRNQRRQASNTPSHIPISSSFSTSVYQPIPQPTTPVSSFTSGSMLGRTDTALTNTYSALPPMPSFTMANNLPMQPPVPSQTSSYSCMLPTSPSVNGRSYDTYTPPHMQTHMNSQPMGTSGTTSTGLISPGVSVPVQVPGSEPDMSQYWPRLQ
Outline: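 Values derive from bidirectional curve fitting of reporter mRNA signal relative to DMSO. HepG2 cells bearing transfected cis-regulated MRTUs were exposed for 24 h; transcripts were read by RT-PCR and capillary electrophoresis.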

[2] = ATG_PXRE_CIS: Attagene CIS-FACTORIAL HepG2 Assay for human Pregnane X Receptor Element (PXRE) (AID 2282957); settings: HepG2 Attagene CIS-FACTORIAL PXRE reporter, mRNA; actives raise or lower the signal
Outline: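 Endogenous transcription factor activity in HepG2 was gauged through induction of reporter mRNA driven by a cis-regulating promoter element, sampled 24 h post-treatment. Activity was fitted in both directions against DMSO negative control.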

[3] = ATG_RORE_CIS: Attagene CIS-FACTORIAL HepG2 Assay for human RAR-related Orphan Receptor Element (RORE) (AID 2282959); settings: HepG2 Attagene cis-factorial RORE reporter, mRNA; actives raise or lower the signal
Outline: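 Transfect HepG2 with MRTUs; treat 24 h; extract RNA; RT with oligo(dT); PCR with reporter-specific primers; 6-FAM primer extension; HpaI digest 2 h at 37 C; capillary electrophoresis. Fit vs DMSO, bidirectional.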

[4] = ATG_Sox_CIS: Attagene CIS-FACTORIAL HepG2 Assay for human SRY-box transcription factor (SOX) (AID 2282960); settings: HepG2 Attagene cis-factorial SOX reporter, mRNA; actives raise or lower the signal
Outline: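 Fluorescence-labelled cDNA fragments from reporter transcripts, sized by CE, give the signal. Cells: HepG2, transiently transfected with cis-regulated reporter units. Exposure 24 h; DMSO negative control; bidirectional curve fitting.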

[5] = target: Transcription factor Sp1 (Homo sapiens) (UniProt P08047); assay: ATG_Sp1_CIS: Attagene CIS-FACTORIAL HepG2 Assay for human Specificity Protein 1 (Sp1) (AID 2282961); settings: HepG2 Sp1 cis-reporter transcription, actives raise or lower the signal
Transcription factor Sp1 (Homo sapiens), sequence (P08047 whole entry, looked up): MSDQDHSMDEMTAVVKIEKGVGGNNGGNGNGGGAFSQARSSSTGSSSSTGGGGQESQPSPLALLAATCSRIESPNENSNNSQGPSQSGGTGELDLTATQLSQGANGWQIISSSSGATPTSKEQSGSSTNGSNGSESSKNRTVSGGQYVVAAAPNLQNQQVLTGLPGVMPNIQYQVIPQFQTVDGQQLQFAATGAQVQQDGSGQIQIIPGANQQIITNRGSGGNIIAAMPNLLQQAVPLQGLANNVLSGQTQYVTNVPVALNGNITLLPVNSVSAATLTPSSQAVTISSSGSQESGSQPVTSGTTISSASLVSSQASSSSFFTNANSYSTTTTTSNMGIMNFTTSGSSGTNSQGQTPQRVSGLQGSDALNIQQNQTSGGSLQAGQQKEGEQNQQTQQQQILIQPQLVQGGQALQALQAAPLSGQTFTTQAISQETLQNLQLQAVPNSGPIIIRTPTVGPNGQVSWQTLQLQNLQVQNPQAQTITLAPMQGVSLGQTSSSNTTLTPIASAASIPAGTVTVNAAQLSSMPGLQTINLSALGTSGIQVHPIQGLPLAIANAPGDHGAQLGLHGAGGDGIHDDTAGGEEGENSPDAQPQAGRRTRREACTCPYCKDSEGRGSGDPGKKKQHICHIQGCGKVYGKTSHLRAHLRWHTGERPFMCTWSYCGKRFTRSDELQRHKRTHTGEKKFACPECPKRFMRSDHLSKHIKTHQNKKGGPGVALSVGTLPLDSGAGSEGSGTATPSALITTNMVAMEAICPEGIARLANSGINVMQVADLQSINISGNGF
Outline: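 Chemicals are dosed onto HepG2 cells transfected with multiple cis-promoter reporter constructs, and after 24 h reporter RNA is reverse-transcribed, PCR-amplified and resolved by capillary electrophoresis for fluorescence quantitation; activity is scored up or down against DMSO.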

[6] = target: Signal transducer and activator of transcription 3 (Homo sapiens) (UniProt P40763); assay: ATG_STAT3_CIS: Attagene CIS-FACTORIAL HepG2 Assay for human Signal Transducer and Activator of Transcription 3 (STAT3) (AID 2282963); settings: HepG2, Attagene cis-factorial STAT3 reporter transcription; actives raise or lower the signal
Signal transducer and activator of transcription 3 (Homo sapiens), sequence (P40763 whole entry, looked up): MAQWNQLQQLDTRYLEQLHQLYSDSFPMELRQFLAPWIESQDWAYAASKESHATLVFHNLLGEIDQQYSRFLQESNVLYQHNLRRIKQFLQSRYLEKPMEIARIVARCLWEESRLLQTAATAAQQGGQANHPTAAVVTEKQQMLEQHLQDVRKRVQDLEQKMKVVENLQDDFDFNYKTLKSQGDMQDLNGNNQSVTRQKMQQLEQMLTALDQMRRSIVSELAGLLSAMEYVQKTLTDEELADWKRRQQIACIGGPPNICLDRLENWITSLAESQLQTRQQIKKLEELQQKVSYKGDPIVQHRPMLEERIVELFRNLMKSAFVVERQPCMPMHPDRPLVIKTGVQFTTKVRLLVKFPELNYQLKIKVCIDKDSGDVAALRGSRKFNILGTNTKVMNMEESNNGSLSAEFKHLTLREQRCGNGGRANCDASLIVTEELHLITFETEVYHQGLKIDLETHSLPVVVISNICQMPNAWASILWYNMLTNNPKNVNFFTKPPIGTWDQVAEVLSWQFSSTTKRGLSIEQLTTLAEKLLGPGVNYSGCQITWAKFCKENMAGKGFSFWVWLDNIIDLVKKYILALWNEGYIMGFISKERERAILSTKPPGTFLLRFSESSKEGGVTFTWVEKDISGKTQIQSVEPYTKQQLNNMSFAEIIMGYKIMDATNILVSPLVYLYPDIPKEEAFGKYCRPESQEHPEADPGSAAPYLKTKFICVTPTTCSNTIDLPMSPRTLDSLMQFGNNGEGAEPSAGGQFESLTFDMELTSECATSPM
Outline: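 Uses human liver HepG2 transiently carrying cis-regulated reporter transcription units. Following 24 h dosing, reporter mRNA induction was detected by RT-PCR and capillary electrophoresis, analysed bidirectionally versus DMSO.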

[7] = ATG_TA_CIS: Attagene CIS-FACTORIAL HepG2 Assay for human TA Basal Promoter (AID 2282964); settings: HepG2 Attagene CIS-factorial TA basal promoter reporter; actives raise or lower the signal
Outline: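 Read-out: fluorescent reporter-transcript fragments resolved by capillary electrophoresis after RT-PCR and HpaI digestion. Source: HepG2 cells carrying transiently transfected multi-reporter cis constructs, treated 24 h. Endpoint fitted bidirectionally relative to DMSO.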

[8] = ATG_TCF_b_cat_CIS: Attagene CIS-FACTORIAL HepG2 Assay for human T-Cell-Factor with beta-catenin (TCF/b-cat) (AID 2282965); settings: HepG2 TCF/beta-catenin cis-reporter transcription, actives raise or lower the signal
Outline: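 In this cis-format system, transfected HepG2 cells report endogenous transcription factor activity. Readout after 24 h exposure is reporter transcript abundance from RT-PCR and capillary electrophoresis, analysed for gain or loss of signal versus DMSO.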

[9] = ATG_TAL_CIS: Attagene CIS-FACTORIAL HepG2 Assay for human TAL Basal Promoter (AID 2282966); settings: HepG2 Attagene cis-factorial TAL promoter reporter; actives raise or lower the signal;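 also: background control endpoint measuring basal TAL promoter reporter mRNA not a specific factor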
Outline: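 Endogenous transcription-factor activity is sensed in HepG2 cells through transfected cis-promoter reporter constructs. After 24 h dosing, reporter transcripts are quantified by RT-PCR and capillary electrophoresis. Gain or loss of signal is fitted relative to DMSO.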

[10] = ATG_TGFb_CIS: Attagene CIS-FACTORIAL HepG2 Assay for human Transforming Growth Factor (TGF) (AID 2282967); settings: HepG2 Attagene CIS TGFb reporter, mRNA transcription; actives raise or lower the signal
Outline: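 Transient MRTU transfection of HepG2 (FuGene 6). Dose 24 h. TriZol RNA, oligo(dT) RT, PCR, 6-FAM primer extension, HpaI cut, CE. Bidirectional fit, DMSO = baseline.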

[11] = ATG_VDRE_CIS: Attagene CIS-FACTORIAL HepG2 Assay for human Vitamin D Receptor Element (VDRE) (AID 2282968); settings: HepG2 VDRE cis-reporter transcription, actives raise or lower the signal
Outline: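 Transfected HepG2 reporter cells, chemical treatment 24 h. RNA isolated, cDNA amplified with reporter-specific primers, products analysed by capillary electrophoresis. Endpoint fitted in both directions versus DMSO.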

[12] = target: Nuclear receptor subfamily 1 group I member 3 (Homo sapiens) (UniProt Q14994); assay: ATG_CAR_TRANS: Attagene TRANS-FACTORIAL HepG2 Assay for human Constitutive Androstane Receptor (CAR) (AID 2282969; active = hit-call score of the fitted dose curve at least 0.9, where 1 is the maximum;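 also: activators raise reporter mRNA above DMSO so AC50 marks induction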); settings: HepG2 Attagene TRANS-FACTORIAL CAR reporter
Nuclear receptor subfamily 1 group I member 3 (Homo sapiens), sequence (Q14994 whole entry, looked up, the tested form may be a part): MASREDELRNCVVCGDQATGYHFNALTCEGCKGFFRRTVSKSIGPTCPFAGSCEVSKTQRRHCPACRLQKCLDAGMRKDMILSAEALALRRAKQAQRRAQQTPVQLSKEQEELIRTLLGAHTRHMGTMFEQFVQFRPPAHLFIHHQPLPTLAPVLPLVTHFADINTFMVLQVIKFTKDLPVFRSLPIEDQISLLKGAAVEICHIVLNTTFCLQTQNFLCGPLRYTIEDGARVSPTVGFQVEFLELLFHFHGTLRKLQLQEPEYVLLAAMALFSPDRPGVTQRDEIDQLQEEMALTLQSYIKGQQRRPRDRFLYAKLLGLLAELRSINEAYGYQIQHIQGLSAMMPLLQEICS
Outline: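 Steps: transient transfection of HepG2 with multiple GAL4-UAS reporter units; 24 h compound incubation; RNA isolation, RT-PCR, 6-FAM primer extension, HpaI digest; capillary electrophoresis. Gain-of-signal relative to DMSO negative control.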

[13] = target: X-box-binding protein 1 (Homo sapiens) (UniProt P17861); assay: ATG_Xbp1_CIS: Attagene CIS-FACTORIAL HepG2 Assay for human X-box Binding Protein 1 (XBP1) (AID 2282972); settings: HepG2 XBP1 cis-element reporter, Attagene multiplex; actives raise or lower the signal
X-box-binding protein 1 (Homo sapiens), sequence (P17861 whole entry, looked up): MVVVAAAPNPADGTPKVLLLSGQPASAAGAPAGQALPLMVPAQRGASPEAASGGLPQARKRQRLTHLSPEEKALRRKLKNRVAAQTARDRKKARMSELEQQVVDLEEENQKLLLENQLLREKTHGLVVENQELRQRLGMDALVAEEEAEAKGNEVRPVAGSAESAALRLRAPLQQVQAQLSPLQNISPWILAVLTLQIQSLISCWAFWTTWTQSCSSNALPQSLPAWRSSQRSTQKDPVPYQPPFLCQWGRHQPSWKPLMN
Outline: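 Human hepatoma HepG2, cis-element reporter system, 24 h treatment; mRNA quantified by RT-PCR/CE fluorescence; fit relative to DMSO.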

[14] = ATG_M_19_TRANS: Attagene TRANS-FACTORIAL HepG2 Assay for M19 Transcription Factor (Internal Marker) (AID 2282974; active = hit-call score of the fitted dose curve at least 0.9, where 1 is the maximum); settings: HepG2 Attagene TRANS-FACTORIAL M19 internal marker reporter
Outline: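 Multiplexed TRANS format: HepG2 liver cells bearing transient GAL4-UAS reporter units, chemical treatment 24 h, reporter transcripts quantified by RT-PCR plus capillary electrophoresis. DMSO defines baseline.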

[15] = ATG_PPRE_CIS: Attagene CIS-FACTORIAL HepG2 Assay for human Peroxisome Proliferator-activated Response Element (PPRE) (AID 2282958); settings: HepG2 PPRE cis-element reporter, Attagene transcription factor profiling; actives raise or lower the signal
Outline: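 DMSO served as negative control and baseline for bidirectional curve fitting. Signal came from PPRE-regulated reporter mRNA in HepG2 cells, measured 24 h post-dosing by RT-PCR, 6-FAM primer extension and capillary electrophoresis.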

[16] = target: Estrogen receptor (Homo sapiens) (UniProt P03372); assay: ATG_ERa_TRANS: Attagene TRANS-FACTORIAL HepG2 Assay for human Estrogen Receptor alpha (ERa) (AID 2282970; active = hit-call score of the fitted dose curve at least 0.9, where 1 is the maximum); settings: HepG2 Attagene TRANS ERa GAL4 reporter, mRNA
Estrogen receptor (Homo sapiens), sequence (P03372 whole entry, looked up, the tested form may be a part): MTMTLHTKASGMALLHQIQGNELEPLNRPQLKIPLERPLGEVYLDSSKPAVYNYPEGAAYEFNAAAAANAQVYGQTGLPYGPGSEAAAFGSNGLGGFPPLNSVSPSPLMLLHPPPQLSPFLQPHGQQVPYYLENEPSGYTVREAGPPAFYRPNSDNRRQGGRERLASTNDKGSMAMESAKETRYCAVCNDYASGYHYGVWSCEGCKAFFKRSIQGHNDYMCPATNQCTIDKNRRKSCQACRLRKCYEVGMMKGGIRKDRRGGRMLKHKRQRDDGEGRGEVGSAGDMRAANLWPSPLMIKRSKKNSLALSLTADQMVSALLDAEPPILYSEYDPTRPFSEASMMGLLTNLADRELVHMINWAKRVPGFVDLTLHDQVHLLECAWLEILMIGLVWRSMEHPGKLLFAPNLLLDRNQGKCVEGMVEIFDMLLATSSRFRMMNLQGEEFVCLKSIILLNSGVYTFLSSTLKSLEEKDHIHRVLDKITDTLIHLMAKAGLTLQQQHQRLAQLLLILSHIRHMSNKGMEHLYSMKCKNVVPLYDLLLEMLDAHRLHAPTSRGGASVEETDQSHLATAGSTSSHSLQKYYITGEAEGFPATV
Outline: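 Transfected HepG2 cells carrying GAL4-UAS-driven reporter units were dosed for 24 hours. Total RNA was reverse-transcribed, reporter sequences PCR-amplified, FAM-labelled, HpaI-digested and resolved by capillary electrophoresis. Increases over DMSO control defined activity.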

[17] = target: Androgen receptor (Homo sapiens) (UniProt P10275); assay: ATG_AR_TRANS: Attagene TRANS-FACTORIAL HepG2 Assay for human Androgen Receptor (AR) (AID 2282973; active = hit-call score of the fitted dose curve at least 0.9, where 1 is the maximum); settings: HepG2 Attagene TRANS-FACTORIAL AR reporter transcription
Androgen receptor (Homo sapiens), sequence (P10275 whole entry, looked up, the tested form may be a part): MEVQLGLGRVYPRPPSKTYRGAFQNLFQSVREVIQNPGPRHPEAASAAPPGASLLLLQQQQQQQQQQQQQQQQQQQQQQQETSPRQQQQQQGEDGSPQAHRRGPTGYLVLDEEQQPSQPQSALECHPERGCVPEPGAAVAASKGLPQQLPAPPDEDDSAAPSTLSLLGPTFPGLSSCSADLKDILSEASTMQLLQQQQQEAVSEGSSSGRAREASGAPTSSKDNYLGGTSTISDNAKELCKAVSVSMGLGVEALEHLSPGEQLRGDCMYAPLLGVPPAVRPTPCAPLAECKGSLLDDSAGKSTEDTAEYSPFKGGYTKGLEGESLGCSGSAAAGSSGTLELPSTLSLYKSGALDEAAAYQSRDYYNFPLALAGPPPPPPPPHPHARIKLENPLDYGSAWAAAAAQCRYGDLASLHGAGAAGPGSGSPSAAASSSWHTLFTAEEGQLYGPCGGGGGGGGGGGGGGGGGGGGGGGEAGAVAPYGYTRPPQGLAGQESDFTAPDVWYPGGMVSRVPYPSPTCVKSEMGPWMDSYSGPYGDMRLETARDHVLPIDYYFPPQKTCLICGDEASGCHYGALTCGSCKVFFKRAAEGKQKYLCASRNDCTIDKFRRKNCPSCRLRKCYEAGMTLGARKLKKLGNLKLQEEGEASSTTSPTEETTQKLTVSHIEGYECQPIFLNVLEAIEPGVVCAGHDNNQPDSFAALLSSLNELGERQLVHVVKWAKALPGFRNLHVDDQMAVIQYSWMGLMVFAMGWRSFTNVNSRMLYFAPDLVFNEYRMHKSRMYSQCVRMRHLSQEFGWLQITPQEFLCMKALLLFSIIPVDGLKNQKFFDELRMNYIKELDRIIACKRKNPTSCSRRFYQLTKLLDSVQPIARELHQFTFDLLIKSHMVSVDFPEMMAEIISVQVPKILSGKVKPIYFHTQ
Outline: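 Transfected HepG2, 24 h treatment, chimeric NR-Gal4 driving GAL4-UAS reporters. mRNA induction by RT-PCR/capillary electrophoresis fluorescence; DMSO as negative control and baseline.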

[18] = ATG_SREBP_CIS: Attagene CIS-FACTORIAL HepG2 Assay for human Sterol Regulatory Element Binding (SREBP) (AID 2282962); settings: HepG2 Attagene cis-factorial SREBP reporter, mRNA; actives raise or lower the signal
Outline: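 Values derive from bidirectional curve fitting with DMSO as baseline. The underlying measurement is reporter mRNA from cis-element-regulated units in transiently transfected HepG2, quantified by RT-PCR and capillary electrophoresis after 24 h exposure.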

[19] = target: Steroid hormone receptor ERR1 (Homo sapiens) (UniProt P11474); assay: ATG_ERRa_TRANS: Attagene TRANS-FACTORIAL HepG2 Assay for human Estrogen-Related Receptor alpha (ERRa) (AID 2282971; active = hit-call score of the fitted dose curve at least 0.9, where 1 is the maximum); settings: HepG2 Attagene TRANS reporter, ERRa transactivation
Steroid hormone receptor ERR1 (Homo sapiens), sequence (P11474 whole entry, looked up, the tested form may be a part): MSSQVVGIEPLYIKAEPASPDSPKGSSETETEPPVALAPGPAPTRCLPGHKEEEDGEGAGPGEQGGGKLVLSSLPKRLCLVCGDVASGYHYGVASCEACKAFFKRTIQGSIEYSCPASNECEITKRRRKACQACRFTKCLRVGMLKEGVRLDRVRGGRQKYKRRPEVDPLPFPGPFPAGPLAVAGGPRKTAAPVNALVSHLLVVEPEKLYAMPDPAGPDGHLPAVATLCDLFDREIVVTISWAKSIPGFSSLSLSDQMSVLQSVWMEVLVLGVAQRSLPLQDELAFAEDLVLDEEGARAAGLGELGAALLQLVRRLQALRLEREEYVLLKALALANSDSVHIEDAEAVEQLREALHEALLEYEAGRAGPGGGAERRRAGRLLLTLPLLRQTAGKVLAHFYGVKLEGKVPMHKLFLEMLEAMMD
Outline: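 HepG2 cells were transiently transfected with multiple GAL4-UAS reporter units, then dosed with compound for 24 h. Total RNA was reverse-transcribed, reporter cDNA PCR-amplified and fluorescently labelled, and fragments resolved by capillary electrophoresis; induction was compared with DMSO.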

Measured: AC50

CCCSP(=O)(OCC)SCCC
active: [2] 15.2 µM | [11] 50 µM
not listed: [15] | [16] | [17] | [18] | [19]
inactive: all other assays above

CCc1cccc(CC)c1N(COC)C(=O)CCl
active: [2] 1.15 µM | [5] 7.75 µM | [11] 7.75 µM
not listed: [8] | [12] | [18] | [19]
inactive: all other assays above

CON=C(C(=O)OC)c1ccccc1CON=C(C)c1cccc(C(F)(F)F)c1
active: [2] 32.1 µM | [9] 13 µM | [11] 11.1 µM
not listed: [8] | [16] | [17] | [18] | [19]
inactive: all other assays above

CCC(=O)Nc1ccc(Cl)c(Cl)c1
active: [2] 50 µM
not listed: [8] | [15] | [16] | [18] | [19]
inactive: all other assays above

COc1cc(OC)nc(Sc2cccc(Cl)c2C(=O)O)n1
not listed: [8] | [14] | [15] | [16] | [17]
inactive: all other assays above

CSc1nnc(C(C)(C)C)c(=O)n1N
not listed: [8] | [12] | [14] | [15] | [16] | [17] | [18] | [19]
inactive: all other assays above

CC[C@H](C)[C@H]1O[C@]2(C=C[C@@H]1C)C[C@@H]1C[C@@H](C/C=C(\C)[C@@H](O[C@H]3C[C@H](OC)[C@@H](O[C@H]4C[C@H](OC)[C@@H](NC)[C@H](C)O4)[C@H](C)O3)[C@@H](C)/C=C/C=C3\CO[C@@H]4[C@H](O)C(C)=C[C@@H](C(=O)O1)[C@]34O)O2
not listed: [8] | [15] | [17] | [18] | [19]
inactive: all other assays above

CC(=NC#N)N(C)Cc1ccc(Cl)nc1
active: [2] 64.9 µM
not listed: [12] | [14] | [16] | [17] | [18] | [19]
inactive: all other assays above
